Assay results from the supplement of paper PMC11732987, “Enantioselective OTUD7B fragment discovery through chemoproteomics screening and high-throughput optimisation” (Communications Chemistry, 2025).

How the values were obtained:
Test in all cases: log2 ratio of Biotin-Ahx-Ub-VS probe labelling (fragment/DMSO); higher = less target engagement (more negative = stronger competition), active = hit call of the paper (q ≤ 0.05, log2 ratio ≤ -1)
Conditions in all cases: compound concentration: 200 uM; treatment time: 3 h
OTUD6B = target: T1, OTUD6B (UniProt Q8N6M0)
T1 sequence (whole entry): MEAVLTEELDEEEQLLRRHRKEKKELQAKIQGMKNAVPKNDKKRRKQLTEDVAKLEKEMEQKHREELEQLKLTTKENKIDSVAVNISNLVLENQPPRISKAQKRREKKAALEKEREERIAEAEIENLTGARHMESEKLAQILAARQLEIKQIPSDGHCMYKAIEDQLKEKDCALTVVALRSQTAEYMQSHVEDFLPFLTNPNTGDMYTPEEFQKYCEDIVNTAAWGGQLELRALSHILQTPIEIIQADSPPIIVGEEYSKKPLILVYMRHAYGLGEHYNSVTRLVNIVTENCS
Summary of the method: (§1)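 Each value is an average log2 ratio of fragment to vehicle, tested by unpaired t-test. The underlying Spectronaut label-free quantities were global-median-normalised, and only proteins with ≥2 unique peptides were included. Triplicate HEK293T lysate samples (495 µg) were exposed to fragment at 200 µM or vehicle for 3 h, then to Biotin-Ahx-Ub-VS at 0.5 µM final for 1 h, before NeutrAvidin enrichment of labelled DUBs, LysC and trypsin digestion, and diaPASEF LC-MS/MS.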

OTUD7B = target: T2, OTUD7B (UniProt Q6GQQ9)
T2 sequence (whole entry): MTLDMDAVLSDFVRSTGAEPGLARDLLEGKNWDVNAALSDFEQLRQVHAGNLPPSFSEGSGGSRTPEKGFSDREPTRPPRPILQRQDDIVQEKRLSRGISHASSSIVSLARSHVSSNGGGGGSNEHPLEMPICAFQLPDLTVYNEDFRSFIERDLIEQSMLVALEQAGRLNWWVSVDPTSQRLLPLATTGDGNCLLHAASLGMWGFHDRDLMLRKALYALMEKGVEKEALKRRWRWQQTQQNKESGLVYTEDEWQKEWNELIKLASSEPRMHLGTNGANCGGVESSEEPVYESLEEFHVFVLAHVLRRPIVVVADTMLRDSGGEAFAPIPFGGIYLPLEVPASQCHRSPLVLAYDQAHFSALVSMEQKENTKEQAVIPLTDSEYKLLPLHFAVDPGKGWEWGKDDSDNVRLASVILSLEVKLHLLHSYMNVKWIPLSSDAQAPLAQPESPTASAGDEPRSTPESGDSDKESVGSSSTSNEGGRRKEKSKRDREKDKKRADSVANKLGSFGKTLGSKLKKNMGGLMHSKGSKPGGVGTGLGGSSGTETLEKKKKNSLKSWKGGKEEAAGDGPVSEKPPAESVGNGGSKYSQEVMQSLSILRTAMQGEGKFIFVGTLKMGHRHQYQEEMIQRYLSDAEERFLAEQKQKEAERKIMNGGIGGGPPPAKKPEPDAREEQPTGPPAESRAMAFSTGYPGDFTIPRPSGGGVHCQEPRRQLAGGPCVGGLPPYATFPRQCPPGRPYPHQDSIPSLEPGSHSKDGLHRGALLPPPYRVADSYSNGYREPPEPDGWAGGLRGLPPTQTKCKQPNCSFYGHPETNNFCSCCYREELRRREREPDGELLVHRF
Summary of the method: as §1

PRPF8 = PRPF8 (UniProt Q6P2Q9)
Summary of the method: as §1

PSMD7 = target: T3, PSMD7 (UniProt P51665)
T3 sequence (whole entry): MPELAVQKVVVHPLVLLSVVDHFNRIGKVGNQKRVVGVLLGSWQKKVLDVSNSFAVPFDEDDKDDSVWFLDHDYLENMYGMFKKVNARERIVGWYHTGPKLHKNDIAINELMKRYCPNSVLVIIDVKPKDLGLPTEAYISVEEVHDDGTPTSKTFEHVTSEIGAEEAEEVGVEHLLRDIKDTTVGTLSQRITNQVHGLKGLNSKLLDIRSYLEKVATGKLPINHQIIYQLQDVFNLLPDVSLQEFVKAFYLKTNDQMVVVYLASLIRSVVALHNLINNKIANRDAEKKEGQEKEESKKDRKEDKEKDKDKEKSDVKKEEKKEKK
Summary of the method: as §1

UCHL1 = UCHL1 (UniProt P09936)
Summary of the method: as §1

UCHL3 = target: T4, UCHL3 (UniProt P15374)
T4 sequence (whole entry): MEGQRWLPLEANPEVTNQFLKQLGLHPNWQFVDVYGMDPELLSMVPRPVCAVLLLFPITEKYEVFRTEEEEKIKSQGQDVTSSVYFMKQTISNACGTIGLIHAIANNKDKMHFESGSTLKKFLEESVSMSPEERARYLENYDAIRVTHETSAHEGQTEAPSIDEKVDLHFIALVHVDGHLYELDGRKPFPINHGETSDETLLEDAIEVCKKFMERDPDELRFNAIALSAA
Summary of the method: as §1

UCHL5 = target: T5, UCHL5 (UniProt Q9Y5K5)
T5 sequence (whole entry): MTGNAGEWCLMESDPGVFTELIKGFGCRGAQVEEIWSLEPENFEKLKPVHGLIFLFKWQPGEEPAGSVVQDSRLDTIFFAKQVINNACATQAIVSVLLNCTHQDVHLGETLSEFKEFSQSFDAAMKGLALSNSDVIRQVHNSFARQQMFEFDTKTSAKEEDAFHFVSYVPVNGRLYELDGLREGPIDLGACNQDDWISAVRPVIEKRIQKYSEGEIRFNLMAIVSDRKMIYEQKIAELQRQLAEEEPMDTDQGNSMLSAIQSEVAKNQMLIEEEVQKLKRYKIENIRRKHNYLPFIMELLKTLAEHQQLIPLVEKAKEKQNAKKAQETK
Summary of the method: as §1

USP10 = USP10 (UniProt Q14694)
Summary of the method: as §1

USP15 = target: T6, USP15 (UniProt Q9Y4E8)
T6 sequence (whole entry): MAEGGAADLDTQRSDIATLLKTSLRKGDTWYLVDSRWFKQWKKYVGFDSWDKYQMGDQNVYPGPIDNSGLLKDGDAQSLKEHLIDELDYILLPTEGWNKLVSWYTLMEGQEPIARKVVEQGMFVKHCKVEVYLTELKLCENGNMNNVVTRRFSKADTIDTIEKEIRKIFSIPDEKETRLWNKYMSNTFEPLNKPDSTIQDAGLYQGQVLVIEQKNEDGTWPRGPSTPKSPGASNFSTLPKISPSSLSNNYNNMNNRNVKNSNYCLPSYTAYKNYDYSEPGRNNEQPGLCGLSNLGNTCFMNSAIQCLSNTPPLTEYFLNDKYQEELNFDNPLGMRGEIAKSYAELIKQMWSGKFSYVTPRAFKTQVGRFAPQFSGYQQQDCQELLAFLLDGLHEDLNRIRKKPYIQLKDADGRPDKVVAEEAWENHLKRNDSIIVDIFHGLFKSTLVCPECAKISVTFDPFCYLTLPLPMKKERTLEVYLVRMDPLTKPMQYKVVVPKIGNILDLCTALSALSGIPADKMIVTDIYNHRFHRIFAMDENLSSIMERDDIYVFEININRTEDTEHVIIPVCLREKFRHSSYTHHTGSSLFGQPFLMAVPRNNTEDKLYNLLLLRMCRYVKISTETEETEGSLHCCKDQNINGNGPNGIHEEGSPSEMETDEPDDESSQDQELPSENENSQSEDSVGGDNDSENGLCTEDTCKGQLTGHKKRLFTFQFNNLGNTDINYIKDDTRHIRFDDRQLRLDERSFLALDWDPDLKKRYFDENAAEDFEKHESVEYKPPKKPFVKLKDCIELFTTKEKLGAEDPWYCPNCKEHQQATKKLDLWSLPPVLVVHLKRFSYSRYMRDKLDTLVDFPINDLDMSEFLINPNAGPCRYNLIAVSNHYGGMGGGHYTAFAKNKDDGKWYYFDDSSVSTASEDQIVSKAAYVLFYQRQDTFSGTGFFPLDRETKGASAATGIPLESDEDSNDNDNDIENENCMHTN
Summary of the method: as §1

USP16 = USP16 (UniProt Q9Y5T5)
Summary of the method: as §1

Measured: log2 ratio of Biotin-Ahx-Ub-VS probe labelling

USP10, sequence (Q14694 whole entry): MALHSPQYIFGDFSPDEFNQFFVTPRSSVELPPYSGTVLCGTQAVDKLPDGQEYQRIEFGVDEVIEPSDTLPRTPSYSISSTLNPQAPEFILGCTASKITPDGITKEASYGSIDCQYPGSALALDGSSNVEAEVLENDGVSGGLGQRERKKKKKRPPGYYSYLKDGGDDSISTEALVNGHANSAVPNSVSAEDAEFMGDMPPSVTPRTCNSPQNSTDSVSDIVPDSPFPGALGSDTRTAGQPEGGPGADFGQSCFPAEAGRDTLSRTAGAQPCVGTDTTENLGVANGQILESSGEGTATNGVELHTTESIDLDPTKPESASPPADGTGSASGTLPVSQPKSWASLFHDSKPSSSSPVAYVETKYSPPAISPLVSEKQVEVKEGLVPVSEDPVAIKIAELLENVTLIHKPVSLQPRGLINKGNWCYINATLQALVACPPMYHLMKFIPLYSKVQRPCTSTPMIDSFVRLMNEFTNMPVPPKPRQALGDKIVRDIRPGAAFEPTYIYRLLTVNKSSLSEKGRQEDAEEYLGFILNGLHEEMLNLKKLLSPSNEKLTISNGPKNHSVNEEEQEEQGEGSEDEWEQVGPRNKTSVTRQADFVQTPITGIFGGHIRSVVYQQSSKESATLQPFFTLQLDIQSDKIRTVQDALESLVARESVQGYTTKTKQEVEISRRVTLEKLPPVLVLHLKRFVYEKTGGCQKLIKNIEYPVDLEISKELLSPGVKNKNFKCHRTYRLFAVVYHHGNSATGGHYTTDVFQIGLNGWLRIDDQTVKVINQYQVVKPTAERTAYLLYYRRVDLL
USP16, sequence (Q9Y5T5 whole entry, looked up): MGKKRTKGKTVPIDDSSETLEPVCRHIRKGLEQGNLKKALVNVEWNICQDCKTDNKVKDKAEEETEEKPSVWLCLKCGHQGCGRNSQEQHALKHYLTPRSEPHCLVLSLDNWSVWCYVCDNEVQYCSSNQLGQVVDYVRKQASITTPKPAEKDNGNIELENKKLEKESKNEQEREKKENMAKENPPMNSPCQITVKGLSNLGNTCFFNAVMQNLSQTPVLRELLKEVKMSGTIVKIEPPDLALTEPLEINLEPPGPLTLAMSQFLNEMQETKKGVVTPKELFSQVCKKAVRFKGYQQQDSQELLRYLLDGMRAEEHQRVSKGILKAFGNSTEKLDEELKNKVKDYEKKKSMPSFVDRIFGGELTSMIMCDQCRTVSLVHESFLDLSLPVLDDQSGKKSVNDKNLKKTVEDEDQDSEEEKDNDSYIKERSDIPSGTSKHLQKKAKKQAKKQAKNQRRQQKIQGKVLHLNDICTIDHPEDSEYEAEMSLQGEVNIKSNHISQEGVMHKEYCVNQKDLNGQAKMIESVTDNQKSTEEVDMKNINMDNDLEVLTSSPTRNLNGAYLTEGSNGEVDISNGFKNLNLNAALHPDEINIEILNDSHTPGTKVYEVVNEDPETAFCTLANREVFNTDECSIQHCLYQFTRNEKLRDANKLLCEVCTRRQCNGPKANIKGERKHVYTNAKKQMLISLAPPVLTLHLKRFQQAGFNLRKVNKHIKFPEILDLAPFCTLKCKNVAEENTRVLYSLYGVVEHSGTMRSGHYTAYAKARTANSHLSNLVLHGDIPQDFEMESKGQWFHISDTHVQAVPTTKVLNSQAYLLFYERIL
UCHL1, sequence (P09936 whole entry, looked up): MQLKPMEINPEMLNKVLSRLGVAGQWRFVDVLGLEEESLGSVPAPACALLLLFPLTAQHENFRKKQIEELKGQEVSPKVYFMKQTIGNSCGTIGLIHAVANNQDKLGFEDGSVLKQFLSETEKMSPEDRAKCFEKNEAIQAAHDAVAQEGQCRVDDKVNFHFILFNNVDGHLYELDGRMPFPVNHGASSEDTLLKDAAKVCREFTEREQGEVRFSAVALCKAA

CCN(C(=O)CCl)C1CCCCC1
inactive: OTUD6B -0.00402 | OTUD7B -0.011 | PRPF8 -0.0683 | PSMD7 0.00413 | UCHL1 -0.999 | UCHL3 0.576 | UCHL5 0.0144 | USP10 -0.185 | USP15 -0.0855 | USP16 0.0695
